Source: PubChem BioAssay
For some assays here: Results with a measured potency or affinity are listed apart. The source made the active and inactive calls. Unless noted, cut-off not given; nearly all actives show IC50 up to about 0.91 µM.

target: Protein kinase 7 (PK7), Plasmodium falciparum 3D7 (PF3D7_0213400) (UniProt Q7YTF7); experiment: inhibition of Plasmodium PK7 catalytic activity – biochemical, TCAMS antimalarial set, Kinase-Glo luminescence (AID 1159587; call rule not given here); settings: recombinant PfPK7, Kinase-Glo ATP depletion luminescence
Sequence (Q7YTF7 1-343): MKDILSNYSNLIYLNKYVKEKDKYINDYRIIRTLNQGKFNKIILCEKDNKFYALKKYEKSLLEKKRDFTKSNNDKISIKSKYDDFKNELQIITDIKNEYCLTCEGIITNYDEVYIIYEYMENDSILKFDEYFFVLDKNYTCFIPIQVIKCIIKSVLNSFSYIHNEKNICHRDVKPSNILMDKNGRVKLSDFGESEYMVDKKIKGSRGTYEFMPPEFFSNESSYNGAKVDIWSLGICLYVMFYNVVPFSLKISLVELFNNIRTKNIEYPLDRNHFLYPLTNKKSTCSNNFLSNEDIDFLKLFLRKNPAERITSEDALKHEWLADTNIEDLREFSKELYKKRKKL

outcome, inactive:
COC(=O)C(=C(C)C)N1C(=O)[C@@H](NC(=O)OCc2ccccc2)[C@H]1SS[C@@H]1[C@H](NC(=O)OCc2ccccc2)C(=O)N1C(C(=O)OC)=C(C)C, CCCCN(CCCC)CCC(O)C(=Cc1ccc(Cl)cc1Cl)c1ccc(C(F)(F)F)cc1N (stereo not given), CCc1ccc(-n2cc(C(=O)c3cc(Br)ccc3O)cc(C#N)c2=O)cc1, Oc1cccc(Nc2ccnc3cc(-c4cc5ccccc5o4)ccc23)c1, Cc1cc(C2CCN(CCCCNC(=O)c3ccc(NC(=O)c4ccc(Cl)cc4)cc3)CC2)c(C)cc1OCc1ccncc1, COc1ccc2nccc(NN=Cc3ccc([N+](=O)[O-])cc3)c2c1, COc1ccccc1C1CCN(C2CCC(NC(=O)c3cc(-c4ccc(Cl)cc4)cs3)CC2)CC1 (stereo not given), Cc1cc(Nc2ccc(Cl)cc2)n2nc(C(F)(F)F)nc2n1, COc1ccc2nccc([C@@H](O)CN3CCC(NCc4cc5ccccc5[nH]c4=O)CC3)c2c1, Nc1c(Cl)cc(C(O)CNCCCCCOCCc2ccccc2)cc1C(F)(F)F (stereo not given), COc1ccc(-c2cnc3ccc(NCc4ccc(F)cc4)nn23)cc1OC, CCCN(CCC)C(=O)c1cc(C(=O)N[C@@H](Cc2ccccc2)[C@H](O)CNC2CC2)cc(N2CCCCS2(=O)=O)c1, CN(C)CCOc1ccc(-c2cc(-c3ccc(Cl)c(O)c3)c(-c3ccncc3)o2)cc1, O=C(Nc1ccc(C(=O)Nc2cccc(C3=NCCN3)c2)cc1)Nc1ccc(C2=NCCN2)cc1, Cc1cc(C(=O)NCc2ccc(-c3c(C)noc3C)cc2)n(-c2ccccc2)n1, O=C1OC2(CN1CC1CCN(Cc3ccc(O)c(Cl)c3)CC1)c1ccccc1-c1ccccc12, Cc1cc(O)c(CN(C)Cc2ccc3c(c2)OCCO3)cc1C(C)C, O=C(Nc1ccc2c(c1)CCNCC2)c1ccc(-c2ccc(Cl)cc2)cc1, COc1cc(Cc2cnc(N)nc2N)cc(CC(C)O)c1O (stereo not given), O=C(Nc1ccc(C(F)(F)F)cc1)N[C@H]1CCN(CCCCCNC(=O)[C@@H]2C[C@H]2c2ccc(Cl)c(Cl)c2)C1, CN(C)CCNC(=O)c1ccc2c(c1)ncn2-c1cc(OCc2ccccc2C(F)(F)F)c(C(N)=O)s1 (tested in a mixture with another compound), CCCCCCOc1ccc(C(=O)N(Cc2ccccc2)c2c(-c3ccccc3)nc3cc(C)ccn23)cc1, CN(C)CCn1c(N)c(-c2nc3ccccc3s2)c2nc(C#N)c(C#N)nc21, Cc1nc(N)nc(N)c1CCCOc1cccc(Cl)c1, CCCC(C)Nc1nc(C)cc(N[C@@H](CC(C)C)C(=O)NCc2cccc(F)c2)n1 (stereo not given in full), Cc1ccc(NC(=O)c2ccc(N3CCN(c4ccncc4)CC3)cc2)cc1F, CC(CCCCOCCc1ccccc1)NCC(O)c1cc(Cl)c(N)c(Cl)c1 (stereo not given), O=C(Nc1ccc2nc(-c3ccc4nc(NC(=O)C5CCCCC5)sc4c3)[nH]c2c1)C1CCCCC1, Brc1cc2c(cc1C=NNc1nc(Nc3ccccc3)nc(Nc3ccccc3)n1)OCO2, Cc1cc(NCCCCCCN)nc(Nc2ccc(Cl)cc2)n1, CCCCCCCCCN1CC[C@@H](CCCc2ccnc3ccc(O)cc23)[C@@H](CC)C1, CCOC(=O)C1=C(C)NC2=C(C(=O)CC(C)(C)C2)C1c1ccc(Cl)cc1 (stereo not given), CN1CCN(CCCN(Cc2cccc(-c3cccc(CNCCc4ccccc4)c3)c2)C(=O)Nc2ccccc2)CC1, Fc1cc(CN2CCCC2)ccc1OCCCN1CCN(c2cccc(Cl)c2Cl)CC1, O=C(Nc1ccccc1F)NC1CCN(c2ccnc(Nc3ccc(F)cc3)n2)CC1, N/C(=N/C(=NCCCCCCN=C(/N=C(/N)Nc1ccc(Cl)cc1)N1CCOCC1)N1CCOCC1)Nc1ccc(Cl)cc1, COc1ccc(S(=O)(=O)Nc2cc(Br)cc3c2OCCC3)cc1N1CCN(C(=O)C(Cl)(Cl)Cl)CC1, COc1ccc(CC(=O)Nc2ccc(Nc3nc(C)cc(N4CCCC4)n3)cc2)cc1, CCOCCCNc1sc(S(=O)(=O)c2ccccc2)nc1S(=O)(=O)c1ccc(C)cc1, N#Cc1cc(C(=O)Nc2ccccc2)c(N)nc1SCC(=O)Nc1ccc(Br)cc1

target: Calcium-dependent protein kinase 4 (Plasmodium falciparum (isolate 3D7)) (UniProt Q8IBS5); experiment: PfCDPK4 kinase inhibitors, biochemical, TCAMS library (AID 1159588); settings: recombinant PfCDPK4, Kinase-Glo ATP depletion luminescence
Sequence (Q8IBS5 whole entry, looked up): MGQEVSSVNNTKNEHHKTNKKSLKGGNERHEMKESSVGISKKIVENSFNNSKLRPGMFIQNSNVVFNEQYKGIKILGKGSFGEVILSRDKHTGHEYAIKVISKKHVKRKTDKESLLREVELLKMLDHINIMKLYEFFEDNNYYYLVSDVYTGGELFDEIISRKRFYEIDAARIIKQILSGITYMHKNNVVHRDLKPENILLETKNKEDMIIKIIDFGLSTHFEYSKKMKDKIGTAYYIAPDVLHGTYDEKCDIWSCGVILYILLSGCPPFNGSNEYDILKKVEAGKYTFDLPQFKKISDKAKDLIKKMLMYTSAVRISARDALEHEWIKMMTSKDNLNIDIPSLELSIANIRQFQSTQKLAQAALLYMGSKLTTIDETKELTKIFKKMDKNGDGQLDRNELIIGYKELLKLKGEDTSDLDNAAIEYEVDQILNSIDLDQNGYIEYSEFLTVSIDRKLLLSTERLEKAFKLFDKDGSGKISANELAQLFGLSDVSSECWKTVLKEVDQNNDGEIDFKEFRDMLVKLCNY

outcome, inactive:
COC(=O)C(=C(C)C)N1C(=O)[C@@H](NC(=O)OCc2ccccc2)[C@H]1SS[C@@H]1[C@H](NC(=O)OCc2ccccc2)C(=O)N1C(C(=O)OC)=C(C)C, CCCCN(CCCC)CCC(O)C(=Cc1ccc(Cl)cc1Cl)c1ccc(C(F)(F)F)cc1N (stereo not given), CCc1ccc(-n2cc(C(=O)c3cc(Br)ccc3O)cc(C#N)c2=O)cc1, Oc1cccc(Nc2ccnc3cc(-c4cc5ccccc5o4)ccc23)c1, Cc1cc(C2CCN(CCCCNC(=O)c3ccc(NC(=O)c4ccc(Cl)cc4)cc3)CC2)c(C)cc1OCc1ccncc1, COc1ccc2nccc(NN=Cc3ccc([N+](=O)[O-])cc3)c2c1, COc1ccccc1C1CCN(C2CCC(NC(=O)c3cc(-c4ccc(Cl)cc4)cs3)CC2)CC1 (stereo not given), Cc1cc(Nc2ccc(Cl)cc2)n2nc(C(F)(F)F)nc2n1, COc1ccc2nccc([C@@H](O)CN3CCC(NCc4cc5ccccc5[nH]c4=O)CC3)c2c1, Nc1c(Cl)cc(C(O)CNCCCCCOCCc2ccccc2)cc1C(F)(F)F (stereo not given), COc1ccc(-c2cnc3ccc(NCc4ccc(F)cc4)nn23)cc1OC, CCCN(CCC)C(=O)c1cc(C(=O)N[C@@H](Cc2ccccc2)[C@H](O)CNC2CC2)cc(N2CCCCS2(=O)=O)c1, CN(C)CCOc1ccc(-c2cc(-c3ccc(Cl)c(O)c3)c(-c3ccncc3)o2)cc1, O=C(Nc1ccc(C(=O)Nc2cccc(C3=NCCN3)c2)cc1)Nc1ccc(C2=NCCN2)cc1, Cc1cc(C(=O)NCc2ccc(-c3c(C)noc3C)cc2)n(-c2ccccc2)n1, O=C1OC2(CN1CC1CCN(Cc3ccc(O)c(Cl)c3)CC1)c1ccccc1-c1ccccc12, Cc1cc(O)c(CN(C)Cc2ccc3c(c2)OCCO3)cc1C(C)C, O=C(Nc1ccc2c(c1)CCNCC2)c1ccc(-c2ccc(Cl)cc2)cc1, COc1cc(Cc2cnc(N)nc2N)cc(CC(C)O)c1O (stereo not given), O=C(Nc1ccc(C(F)(F)F)cc1)N[C@H]1CCN(CCCCCNC(=O)[C@@H]2C[C@H]2c2ccc(Cl)c(Cl)c2)C1, CN(C)CCNC(=O)c1ccc2c(c1)ncn2-c1cc(OCc2ccccc2C(F)(F)F)c(C(N)=O)s1 (tested in a mixture with another compound), CCCCCCOc1ccc(C(=O)N(Cc2ccccc2)c2c(-c3ccccc3)nc3cc(C)ccn23)cc1, CN(C)CCn1c(N)c(-c2nc3ccccc3s2)c2nc(C#N)c(C#N)nc21, Cc1nc(N)nc(N)c1CCCOc1cccc(Cl)c1, CCCC(C)Nc1nc(C)cc(N[C@@H](CC(C)C)C(=O)NCc2cccc(F)c2)n1 (stereo not given in full), Cc1ccc(NC(=O)c2ccc(N3CCN(c4ccncc4)CC3)cc2)cc1F, CC(CCCCOCCc1ccccc1)NCC(O)c1cc(Cl)c(N)c(Cl)c1 (stereo not given), O=C(Nc1ccc2nc(-c3ccc4nc(NC(=O)C5CCCCC5)sc4c3)[nH]c2c1)C1CCCCC1, Brc1cc2c(cc1C=NNc1nc(Nc3ccccc3)nc(Nc3ccccc3)n1)OCO2, Cc1cc(NCCCCCCN)nc(Nc2ccc(Cl)cc2)n1, CCCCCCCCCN1CC[C@@H](CCCc2ccnc3ccc(O)cc23)[C@@H](CC)C1, CCOC(=O)C1=C(C)NC2=C(C(=O)CC(C)(C)C2)C1c1ccc(Cl)cc1 (stereo not given), CN1CCN(CCCN(Cc2cccc(-c3cccc(CNCCc4ccccc4)c3)c2)C(=O)Nc2ccccc2)CC1, Fc1cc(CN2CCCC2)ccc1OCCCN1CCN(c2cccc(Cl)c2Cl)CC1, O=C(Nc1ccccc1F)NC1CCN(c2ccnc(Nc3ccc(F)cc3)n2)CC1, N/C(=N/C(=NCCCCCCN=C(/N=C(/N)Nc1ccc(Cl)cc1)N1CCOCC1)N1CCOCC1)Nc1ccc(Cl)cc1, COc1ccc(S(=O)(=O)Nc2cc(Br)cc3c2OCCC3)cc1N1CCN(C(=O)C(Cl)(Cl)Cl)CC1, COc1ccc(CC(=O)Nc2ccc(Nc3nc(C)cc(N4CCCC4)n3)cc2)cc1, CCOCCCNc1sc(S(=O)(=O)c2ccccc2)nc1S(=O)(=O)c1ccc(C)cc1, N#Cc1cc(C(=O)Nc2ccccc2)c(N)nc1SCC(=O)Nc1ccc(Br)cc1
